# High-throughput results deposited in PubChem by several laboratories.
# Most compounds without a hit are left out; they make up all but 4.1% or so of the library.
# UGM FP inh: blocks M. tuberculosis UGM enzyme. P9WIQ1. purified UGM, fluorescence polarization probe displacement. inhibition, % at 10 µM. hit rate 0.06% among 320,000; in the data active = inhibition above about 10%, passing the limit was not always enough
# Target sequence (P9WIQ1 whole entry, looked up): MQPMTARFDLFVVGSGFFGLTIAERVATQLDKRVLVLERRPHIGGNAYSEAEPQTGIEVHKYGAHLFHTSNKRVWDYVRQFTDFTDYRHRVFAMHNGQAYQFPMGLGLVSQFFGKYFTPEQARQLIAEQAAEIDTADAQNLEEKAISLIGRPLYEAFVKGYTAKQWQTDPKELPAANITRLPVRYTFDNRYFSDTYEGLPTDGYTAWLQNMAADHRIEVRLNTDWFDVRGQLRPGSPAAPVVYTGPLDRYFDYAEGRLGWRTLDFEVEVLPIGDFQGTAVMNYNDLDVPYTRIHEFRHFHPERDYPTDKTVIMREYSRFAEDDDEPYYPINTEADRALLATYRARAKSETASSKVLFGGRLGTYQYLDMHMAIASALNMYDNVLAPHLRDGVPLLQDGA
# RecA intein inh: Mtb RecA intein splicing inhibition; P9WHJ3; cell-free RecA intein splicing, fluorescence; inhibition, % (test concentration not listed); hit rate 0.75% among 290,000; AID 2221; in the data active = inhibition above about 30%;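 note: 0% = vehicle wells and 100% = reference inhibitor control wells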
# Rv3671c inh: Rv3671c (M. tuberculosis) protease inhibition. P9WHR9. hit rate 0.048% among 320,000. inhibition, % at 5.96 µM; in the data active = inhibition above about 38%;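 note: extracellular domain of Rv3671c used as enzyme; 0% = enzyme with DMSO and 100% = no enzyme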
# GDH-TPI counter: inhibits GDH-TPI coupling enzymes, artifact for Mtb FBA screen; GDH-TPI coupled enzyme counterscreen, NADH absorbance; hit rate 1.2% among 360,000; inhibition, % at 4.8 µM; in the data active = inhibition above about 30%;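 note: 0% = DMSO wells and 100% = wells lacking the enzyme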
# Mtb FBA inh: inhibitors of M. tuberculosis fructose-bisphosphate aldolase; P9WQA3; purified M. tuberculosis FBA, fluorescence read-out; inhibition, % at 1 µM; hit rate 2.3% among 360,000; in the data active = inhibition above about 27%;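 note: 0% = vehicle and 100% = reference inhibitor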
# Vc quorum ag-1: quorum light induction in luxS cqsA deficient V. cholerae; V. cholerae BH1578 lux reporter, luminescence, 6 h; activation, % at 18.7 µM; hit rate 0.16% among 350,000; AID 588436; in the data active = activation mostly above about 9.7%, no sharp cut-off
# Vc quorum ag-2: inducers of V. cholerae quorum light production without autoinducers; shares compounds with Vc quorum ag-1; 620 tested, under 10 active; V. cholerae BH1578 lux reporter, luminescence, 6 h; activation, % at 50 µM; call rule not given here
# HeLa 24h tox: HeLa cell viability loss at 24 h; shares compounds with Vc quorum ag-1; CellTiter-Glo ATP luminescence; activity change, negative = cytotoxicity, % at 35 µM; 25 tested, under 10 active; AID 624140;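 active = signal drop with fitted half-maximal concentration at or below twice the highest valid dose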
# Active calls of the source: *; i = inactive; / = not tested or not shown; + = active, no number.
SMILES,UGM FP inh,RecA intein inh,Rv3671c inh,GDH-TPI counter,Mtb FBA inh,Vc quorum ag-1,Vc quorum ag-2,others
COc1cc(/C=C2\SC(=S)NC2=O)ccc1OS(=O)(=O)c1ccccc1,-0.6,24.8,-16.9,/,/,/,/,
Cc1cc(C(=O)OCC(=O)Nc2c(Cl)cccc2C(F)(F)F)c(C)o1,1.9,-0.6,-4.0,-8.4,-0.1,9.3,0.6,
O=C(COC(=O)c1ccc(Cl)nc1)Nc1ccc2ccccc2c1,/,/,/,0.0,-1.5,14.3,0.2,
COc1ccccc1NC(=O)COC(=O)c1cn(C)c2ccccc12,1.3,/,-19.6,1.1,1.8,+,267.8,
CCOC(=O)c1c(NC(=O)COC(=O)c2ccccn2)sc(C(=O)N(C)C)c1C,5.5,1.0,-12.1,-2.4,2.1,0.6,/,
COc1ccc(Cl)cc1NC(=O)COC(=O)c1cc(C)oc1C,5.7,/,-10.2,4.6,-4.1,+,589.1,
CCC(=O)N1CCCC1(C)C(=O)Nc1cccc(Oc2ccccc2)c1 (configuration not stated),/,/,/,0.4,-2.5,i,/,
CCc1ccc2c(c1)c1nnc(NN)nc1n2CC,2.7,2.6,-7.5,10.2,1.4,135.0*,106.5,
CCSc1nnc(NC(=O)c2ccc3ccccc3n2)s1,2.4,2.0,-11.1,16.7,0.8,25.0,0.0,
CCOC(=O)CSc1nc(N)c(C#N)c(-c2cccs2)c1C#N,-2.3,-4.0,-16.8,1.0,11.4,43.9*,0.1,
CCCS(=O)(=O)N1CCCC(C(=O)NCCCN(C)Cc2ccccc2)C1 (configuration not stated),1.7,0.4,-10.6,-9.2,0.9,16.7*,-0.1,
CCOc1ccc(CCNC(=O)COC(=O)Cc2ccc(F)cc2)cc1OCC,-2.0,-3.9,0.8,6.3,2.6,14.3,2.6,
O=C1NC(c2cccs2)Nc2ccccc21 (configuration not stated),-3.3,/,-7.1,8.2,9.0,-0.7,/,
COc1ccccc1Cc1c(-c2ccco2)nc2ccc(C)cn12,/,/,/,/,15.2,/,/,
CC(NC(=O)CN1CCN(c2ccccc2F)CC1)c1ccccc1 (configuration not stated),1.2,0.9,/,17.1,1.3,27.3,0.9,
Cc1ccc(CN2C(=O)c3ccccc3NC2c2cc(Br)ccc2O)cc1 (configuration not stated),-2.8,25.9,-47.2,7.1,14.4,-0.5,/,
Cc1cc(=O)oc2c(C)c(OCC(=O)N3CCN(c4cccc(Cl)c4)CC3)ccc12,0.2,1.9,-7.5,-8.7,3.6,-2.6,/,
COc1ccc(N2CCN(C(=O)COc3ccc4ccccc4c3)CC2)cc1,0.4,1.6,4.4,-10.4,1.4,12.5,-0.1,
Cc1ccc(CC(=O)NC2CCCC2)cc1,/,/,/,/,/,/,/,HeLa 24h tox=-4.6
Cc1noc(C)c1COc1ccccc1C(=O)NC(C)c1ccc(F)cc1 (configuration not stated),/,/,/,-2.1,5.7,i,/,
COc1ccc2c(c1)c(=O)oc1cc(O)ccc12,-1.6,-1.1,-5.7,-1.0,13.3,-0.5,/,
CN(C)S(=O)(=O)Nc1ccccc1C(N)=O,-1.1,-0.5,-1.6,-0.5,21.3,-0.5,/,
N#Cc1ccccc1NC(=O)CNc1ccccc1N1CCCCC1,0.6,3.8,2.6,5.8,-0.4,160.2*,255.1,
CCOc1ccccc1NS(=O)(=O)c1c(C)[nH]c(C)c1C(=O)N1CCCCC1,0.8,-1.1,3.3,-0.8,-2.1,-0.2,/,
COc1cc(OC)c(OC)cc1CNC(C)C(O)c1ccccc1 (configuration not stated),-1.0,-0.6,7.6,-0.6,6.1,18.4,0.0,
SMILES,UGM FP inh,RecA intein inh,Rv3671c inh,GDH-TPI counter,Mtb FBA inh,Vc quorum ag-1,Vc quorum ag-2,others
COCCCNC(=O)c1ccc2c(=O)n(C3CCCC3)c(=S)[nH]c2c1,1.0,3.3,-0.4,-3.8,-0.1,6.6,0.0,
COC(=O)Nc1ccc(S(=O)(=O)NCCO)cc1,-3.5,0.1,0.0,2.5,0.4,12.5,0.0,
Cc1cc(N2CCN(c3ccccc3)CC2)nc(-c2ccccc2O)n1,-0.1,/,-5.2,6.9,6.8,i,/,
CCN(CCNC(=O)C1CCCN(S(=O)(=O)CC)C1)c1ccccc1 (configuration not stated),-0.4,-0.8,1.8,-1.6,5.3,12.5,0.2,
CCc1ccc(C(=O)OCC(=O)NC2CCCC2)cc1,0.5,-0.1,-7.6,8.2,0.8,/,i,
COc1ccc(-c2nnn(CC(=O)c3ccc4c(c3)OCCO4)n2)cc1OC,-3.9,-0.9,-0.2,12.0,-4.2,5.6*,0.2,
NS(=O)(=O)c1ccc(NC(=O)NC2CCCCC2)cc1,-0.8,0.6,7.8,0.8,-2.6,32.1*,17.9,
CCC(C)NC(=O)Cc1ccc(-c2ccccc2)cc1 (configuration not stated),0.1,1.8,-16.0,6.5,4.0,+,i,HeLa 24h tox=-6.4
CC(=O)Oc1ccc(C(=O)Nc2cccc(C(=O)c3cccc(NC(=O)c4ccc(OC(C)=O)cc4)c3)c2)cc1,-0.6,3.8,-51.2,6.2,0.2,-0.3,/,
CSc1nnc(NC(=O)c2cccc(S(=O)(=O)N3CCOCC3)c2)s1,-0.9,2.1,4.0,22.3,0.9,-0.1,/,
O=S(=O)(c1ccccc1)N(Cc1ccccn1)Cc1ccccn1,1.8,-2.0,-5.3,0.7,-1.3,i,/,
O=C(COC(=O)C1CCC1)Nc1ccc(Oc2ccccc2)cc1,-1.5,3.0,3.2,9.6,-2.9,1.8,0.1,
Cc1nc2ncnn2c(C)c1Cc1c(Cl)cccc1Cl,0.7,1.7,2.0,-3.0,0.8,94.0*,17.9,
CCCCNc1c(-c2cccc(-c3cc(C(C)=O)cs3)c2)nc2ccc(C)cn12,-0.5,-1.9,-1.6,25.6,-0.4,i,/,
Cc1cccc(/C=N\Nc2nnc(-c3ccccc3)c(=O)[nH]2)c1,1.4,-0.7,-14.4,15.0,-0.7,-0.3,/,
CCCN(C(=O)c1ccc(S(=O)(=O)N2CCCC2)cc1)C1CCS(=O)(=O)C1 (configuration not stated),-0.9,/,-2.3,2.5,3.5,i,/,
CC(C)c1ccc(C(=O)OCC(=O)NC2CCCC2)cc1,1.4,2.8,-4.7,5.7,0.5,+,i,
CCOc1ccc(C(=O)OCC(=O)N2CCCC2)cc1,-2.2,3.3,4.7,12.0,-0.2,25.0*,7.8,
C=CCc1ccccc1Oc1cc(OC)nc(N)n1,/,/,/,0.3,-1.7,-0.7,/,
COc1cc(=O)n(C)c2c(O)cccc12,-0.9,-44.4,-8.5,1.0,-1.7,-0.6,/,
CCCCNC(=O)CN(c1cccc(Br)c1)S(C)(=O)=O,-3.4,6.3,-2.6,8.6,3.1,32.1*,0.1,
